Mot1-301 SUMO – blocks SUMOylation pathway, rescuing yeast Mot1-301 growth. S. cerevisiae Mot1-301 growth rescue, ATP luminescence, 38.5C; percent above DMSO median, 100 means doubled. growth rescue, % at 18.8 µM. 1% of 320,000 active. AID 2716;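 active means every valid replicate shows activation above 250% relative to neutral control wells; inactive means the rest, any valid replicate at or below 250%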
CHT block – inhibitors of human choline transporter CHT. AID 488975. CHT-expressing cells, membrane potential dye, choline response; active compounds read low. B-score at 10 µM. 0.86% of 310,000 active. Q9GZV3;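 active means B-score over 3 SD under the library average, and starting fluorescence ratio not unusually high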;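 further: choline stimulus applied at its EC90 after an EC20 pre-addition; B-score computed on integrated fluorescence ratio after choline addition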
Target sequence (Q9GZV3 whole entry, looked up): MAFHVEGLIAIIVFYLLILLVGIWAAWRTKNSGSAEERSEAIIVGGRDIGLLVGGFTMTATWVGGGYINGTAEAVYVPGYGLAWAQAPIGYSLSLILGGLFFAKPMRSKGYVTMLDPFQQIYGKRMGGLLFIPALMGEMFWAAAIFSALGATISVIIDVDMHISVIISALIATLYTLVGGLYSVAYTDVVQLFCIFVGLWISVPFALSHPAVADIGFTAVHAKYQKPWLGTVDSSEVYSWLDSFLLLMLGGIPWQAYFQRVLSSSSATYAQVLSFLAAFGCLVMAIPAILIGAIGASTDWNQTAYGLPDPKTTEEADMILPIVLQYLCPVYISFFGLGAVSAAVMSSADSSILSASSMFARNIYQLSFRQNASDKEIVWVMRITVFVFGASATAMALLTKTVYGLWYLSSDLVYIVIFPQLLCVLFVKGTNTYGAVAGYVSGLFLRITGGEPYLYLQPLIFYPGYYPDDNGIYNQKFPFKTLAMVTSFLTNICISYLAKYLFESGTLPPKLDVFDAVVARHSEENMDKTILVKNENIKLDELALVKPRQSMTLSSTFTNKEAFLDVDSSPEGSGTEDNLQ
MEKK2 WT-MEK5 – raises or lowers MEK5 binding to wildtype human MEKK2 PB1 domain | Q9Y2U5 | bead flow cytometry, Alexa488-MEK5 binding to MEKK2 WT; actives lie on both sides | binding response (% of control), % at 10 µM | 1.1% of 290,000 active; in the data active means binding response below about 67% or above about 130%
CHT allo act – allosteric activators of human choline transporter CHT. Q9GZV3. CHT-expressing cells, membrane potential dye, choline EC20; active compounds read high; LV-AA mutant CHT in HEK293 cells. B-score at 10 µM. 0.49% of 310,000 active. AID 488977;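 active means initial fluorescence not abnormally high and integrated response B-score, plate-corrected, over 3 SD above library mean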
MEKK2 mut-MEK5 – signal of MEK5 binding to mutant human MEKK2 PB1 domain; 0.35% of 290,000 active; percent response, % at 10 µM; bead flow cytometry, Alexa488-MEK5 binding to MEKK2 mutant; AID 1530; in the data active means percent response above about 24%, passing the limit was not always enough
MEKK3 PB1 HTS – raises or lowers MEK5 binding to the human MEKK3 PB1 domain | 1.4% of 290,000 active | bead-based flow cytometry, Alexa488-MEK5 binding to MEKK3; actives lie on both sides; 0 = blocked by unlabeled MEK5, 100 = vehicle | Q99759 | AID 1529 | binding response (% of control), % at 10 µM;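 active means binding response more than 3 SD above or below the average of its plate-row segment, actives on both sides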;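 further: Alexa488 bead fluorescence after subtracting the streptavidin-only scavenger bead signal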
MEKK2wt confirm – raises or lowers MEK5 binding to wildtype human MEKK2, retest | shares compounds with MEKK3 PB1 HTS | bead flow cytometry, Alexa488-MEK5 binding to MEKK2 WT; actives lie on both sides | binding response (% of control), % at 10 µM | 2.4% of 5,900 active; in the data active means binding response below about 16% or above about 210%; inactive means in between
MEKK2mut confirm – signal of MEK5 binding to mutant human MEKK2, retest | 2% of 5,900 active | shares compounds with MEKK3 PB1 HTS | bead flow cytometry, Alexa488-MEK5 binding to MEKK2 mutant | AID 1893 | percent response, % at 10 µM; in the data active means percent response mostly above about 71%, no sharp cut-off; inactive means mostly below about 38%;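 further: higher means compound restores mutant binding toward wildtype level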
MEKK3 confirm – MEKK3-MEK5 PB1 inhibition, single concentration confirmation; shares compounds with MEKK3 PB1 HTS; bead flow cytometry, Alexa488-MEK5 binding to MEKK3; active compounds read low; binding response (% of control), % at 10 µM; 1.8% of 5,900 active; AID 1894;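 active means binding response below 72% of control, or above a set upper limit, though filed actives all read lower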;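 further: lower values mean stronger disruption of MEK5 binding to MEKK3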
Hits are given with their value; 0 = inactive; - = no result given; [ ] = dose if it differs, or a comment. Hits are enriched below; roughly 4.1% of the tested compounds scored in any of these assays.

SMILES | Mot1-301 SUMO | CHT block | MEKK2 WT-MEK5 | CHT allo act | MEKK2 mut-MEK5 | MEKK3 PB1 HTS | MEKK2wt confirm | MEKK2mut confirm | MEKK3 confirm
COC(=O)c1sccc1NC(=O)CN(C)NS(=O)(=O)c1ccc(F)cc1 | 0 | 0 | 0 | 0 | 0 | 0 | - | - | -
CC1CC1C(=O)OCC(=O)Nc1ccc(N=Nc2ccccc2)cc1 (centres undefined) | 0 | 0 | 0 | 0 | 0 | 136 | 0 | 0 | 0
Cc1ccc(C(C)C)c(OCC(=O)N/N=C/c2ccc(S(=O)(=O)O)o2)c1 | 0 | 0 | 0 | 0 | 0 | 130 | 0 | 0 | 0
CCOc1ccc(NC(=O)c2ccc3c(SCC(=O)O)c4c(nc3c2)CCCC4)cc1 | 0 | 0 | 0 | 0 | 0 | 137 | 0 | 0 | 0
O=C(Nc1cccc(C(F)(F)F)c1)N(Cc1ccc(Cl)cc1)CC(O)C(F)(F)F (centres undefined) | 0 | 0 | 0 | 0 | 0 | 0 | - | - | -
COC(=O)c1ccc(N2C(=O)Nc3ccccc3N2O)cc1 | 0 | 0 | 0 | 0 | 0 | 50[inhibitor] | 0 | 0 | 0
CCN(Cc1nc2ccccc2n1C)c1ccccc1 | 0 | 0 | 0 | 0 | 0 | 0 | - | - | -
Nc1ccc(Nc2ccccc2N)cc1 | 0 | 0 | 0 | 0 | 0 | 60[inhibitor] | 0 | 0 | 60
Cc1ccccc1S(=O)(=O)Cc1ccc(C(=O)O)o1 | 0 | 0 | 0 | 0 | 0 | 80.0[inhibitor] | 0 | 0 | 0
COc1cc(N)c(C(=O)c2nccc3cc(OC)c(OC)cc23)cc1OC | 0 | 0 | 0 | 0 | 0 | 0 | - | - | -
NC(=Nc1ccccc1)NC(=O)c1nc(Cl)c(N)nc1N | 0 | 0 | 0 | 0 | 0 | 0 | - | - | -
Cc1noc(C)c1S(=O)(=O)Nc1ccc(C(=O)NC2CCCCC2)cc1 | 0 | 0 | 33[inhibitor] | 0 | 0 | 20[inhibitor] | 0 | 0 | 0
COc1ccc(-n2cc(CNCCCn3ccnc3)c(-c3cccc(F)c3)n2)cc1 | 0 | 0 | 0 | 0 | 0 | 0 | - | - | -
CCC(NC(=O)COc1cc2c(c3oc(=O)c(C)c(C)c13)CCC(C)(C)O2)C(=O)O (centres undefined) | 0 | 0 | 0 | 0 | 0 | 0 | - | - | -
Cc1ccc(S(=O)(=O)c2c(C)cc(-c3ccccc3)[nH]c2=O)cc1 | 0 | 0 | 134 | 0 | 0 | 143 | 0 | 0 | 0
Brc1ccc(-c2nnc(-c3cccnc3)c3conc23)cc1 | 0 | 0 | 0 | 0 | 0 | 80.0[inhibitor] | 0 | 0 | 0
Cc1ccc2c(c1)C(=O)N1[C@H]3c4cc(Cl)ccc4OC[C@@H]3[C@H](c3ccccc3)[C@]1(C)C(=O)N2 | 0 | - | - | - | - | - | - | - | -
O=C(NNC(=S)Nc1ccc(F)c(Cl)c1)c1ccccc1Br | 0 | 0 | 0 | 0 | 0 | 0 | - | - | -
CCOc1cc(CNCCSc2nnnn2C)cc(Br)c1OCc1ccccc1F | 0 | 0 | 136.0 | 0 | 0 | 0 | 0 | 0 | 0
CCOC(=O)c1cn(Cc2ccccc2)nc1-c1ccccc1 | 0 | 0 | - | 0 | - | - | - | - | -
CN(C)S(=O)(=O)c1cc(NC(=O)CN2CCN(c3ccccc3F)CC2)ccc1Cl | 0 | 0 | 0 | 0 | 0 | 0 | - | - | -
CN(C)C(=O)/C(C#N)=C\c1cc(Br)c(Sc2ccc(Cl)cc2)o1 | 0 | 0 | 0 | 0 | 0 | 132.0 | 0 | 0 | 0
N#CC(C#N)=c1ccc2c(c1)N1C(c3ccccc3)=CC(c3ccccc3)C3CCCCC31N=2 (centres undefined) | 0 | 0 | 0 | 0 | 0 | 27[inhibitor] | 0 | 0 | 61
Cc1[nH]c2ccccc2c1C(=O)C(=O)NCCC1=CCCCC1 | 0 | 0 | 0 | 0 | 0 | 135.0 | 0 | 0 | 0
CC(C)c1ccc(NC(=S)NC2CCN(Cc3ccccc3)CC2)cc1 | 0 | 0 | 0 | 0 | 0 | 0 | - | - | -
SMILES | Mot1-301 SUMO | CHT block | MEKK2 WT-MEK5 | CHT allo act | MEKK2 mut-MEK5 | MEKK3 PB1 HTS | MEKK2wt confirm | MEKK2mut confirm | MEKK3 confirm
O=C(O)CC1(CC(=O)NCc2ccc(C(F)(F)F)cc2)CCCCC1 | 0 | 0 | 0 | 0 | 0 | 128.0 | 0 | 0 | 0
Cc1ccc(C(=O)N(C)c2nnc(-c3ccncc3)s2)cc1 | 0 | 0 | 0 | 0 | 0 | 0 | - | - | -
CC(C)CN(CC(C)C)C(=O)Nc1cccc([N+](=O)[O-])c1 | 0 | 0 | 0 | 0 | 0 | 0 | - | - | -
N#Cc1cccc(NC(=O)Cn2cnc(S(=O)(=O)N3CCCCC3)c2)c1 | 0 | 0 | 0 | 0 | 0 | 0 | - | - | -
CC1S/C(=C(\C#N)C(=O)NCc2ccco2)N(Cc2ccco2)C1=O (centres undefined) | - | 0 | 38.0[inhibitor] | 0 | 0 | 49.0[inhibitor] | 0 | 0 | 0
CC1(C)CC(=O)C2=C(C1)N(c1ccccc1)C(N)=C(C#N)C2c1ccccc1 (centres undefined) | 0 | 0 | 0 | 0 | 0 | 0 | - | - | -
c1ccc(N2CCCCC2)c(Nc2nc3ccccc3n3cnnc23)c1 | 0 | 0 | 0 | 0 | 0 | 0 | - | - | -
CCN(CC)c1ccc(/C=N/Nc2cccc(C)c2)c(O)c1 | 0 | 0 | 0 | 0 | 0 | 0 | - | - | -
O=C(Cc1cccs1)Nc1nc2c(s1)CCCC2 | 0 | 0 | 0 | 0 | 0 | 51[inhibitor] | 0 | 0 | 0
CSc1cccc(CN2CCC(CO)(Cc3cccc(C(F)(F)F)c3)CC2)c1 | 0 | 0 | 138 | 0 | 0 | 0 | 0 | 0 | 0

High-throughput results (PubChem)
